Source: the supplement of paper PMC8728848
About 410 targets per protein were measured; listed, in parts, are those with the strongest signals and a random draw of the rest.

Experiments:
Assay in all cases: glycan array binding signal (z-score within array); higher = stronger binding
Settings in all cases: glycan notation: IUPAC condensed, linker removed
[1] = biological target: Fuc(a1-2)Gal(b1-3)GlcNAc(b1-3)[Gal(b1-4)GlcNAc(b1-6)]Gal(b1-4)Glc
Outline: (§1)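 Glycan array binding is given as a within-array Z-score, which can be read as non-binding when negative. The arrays, 3228 of them, came from the Consortium for Functional Glycomics database and were retained only where the protein sequence was available. Z-scores were averaged across arrays of the same protein sequence at different concentrations or buffers and across linkers.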

[2] = biological target: Fuc(a1-2)Gal(b1-3)GlcNAc(b1-3)[Neu5Ac(a2-6)Gal(b1-4)GlcNAc(b1-6)]Gal(b1-4)Glc
Outline: as §1

[3] = biological target: Fuc(a1-2)Gal(b1-4)Glc
Outline: as §1

[4] = biological target: Fuc(a1-2)Gal(b1-4)GlcNAc(b1-3)Gal(b1-4)GlcNAc(b1-3)Gal(b1-4)GlcNAc
Outline: as §1

[5] = biological target: Fuc(a1-2)[Gal(a1-3)]Gal
Outline: as §1

[6] = biological target: Fuc(a1-2)[Gal(a1-3)]Gal(b1-3)GlcNAc(b1-6)GalNAc
Outline: as §1

[7] = biological target: Fuc(a1-2)[Gal(a1-3)]Gal(b1-4)GlcNAc(b1-6)GalNAc
Outline: as §1

[8] = biological target: Fuc(a1-2)[GalNAc(a1-3)]Gal(b1-3)GlcNAc(b1-2)Man(a1-3)[Fuc(a1-2)[GalNAc(a1-3)]Gal(b1-3)GlcNAc(b1-2)Man(a1-6)]Man(b1-4)GlcNAc(b1-4)[Fuc(a1-6)]GlcNAc
Outline: as §1

[9] = biological target: Fuc(a1-2)[GalNAc(a1-3)]Gal(b1-4)GlcNAc(b1-3)[Fuc(a1-2)[GalNAc(a1-3)]Gal(b1-4)GlcNAc(b1-6)]GalNAc
Outline: as §1

[10] = biological target: Fuc(a1-3)[GalNAc(b1-4)]GlcNAc
Outline: as §1

[11] = biological target: Fuc(a1-4)GlcNAc
Outline: as §1

[12] = biological target: Gal(a1-3)Gal(b1-4)GlcNAc
Outline: as §1

[13] = biological target: Gal(a1-3)[Gal(a1-4)]Gal(b1-4)GlcNAc
Outline: as §1

[14] = biological target: Gal(b1-3)GlcNAc(b1-3)Gal(b1-4)Glc
Outline: as §1

[15] = biological target: Gal(b1-3)GlcNAc(b1-3)Gal(b1-4)[Fuc(a1-3)]GlcNAc
Outline: as §1

[16] = biological target: Gal(b1-3)[Fuc(a1-4)]GlcNAc(b1-2)Man
Outline: as §1

[17] = biological target: Gal(b1-3)[GlcNAc(b1-6)]GalNAc
Outline: as §1

[18] = biological target: Gal(b1-4)GalNAc(a1-3)[Fuc(a1-2)]Gal(b1-4)GlcNAc
Outline: as §1

[19] = biological target: Gal(b1-4)GlcNAc(b1-2)Man(a1-3)[GlcNAc(b1-4)][Gal(b1-4)GlcNAc(b1-2)Man(a1-6)]Man(b1-4)GlcNAc(b1-4)GlcNAc
Outline: as §1

[20] = biological target: Gal(b1-4)GlcNAc(b1-3)Gal(b1-4)GlcNAc(b1-3)Gal(b1-4)GlcNAc(b1-3)Gal(b1-4)GlcNAc(b1-3)Gal(b1-4)GlcNAc(b1-2)[Gal(b1-4)GlcNAc(b1-3)Gal(b1-4)GlcNAc(b1-3)Gal(b1-4)GlcNAc(b1-3)Gal(b1-4)GlcNAc(b1-3)Gal(b1-4)GlcNAc(b1-6)]Man(a1-6)[Gal(b1-4)GlcNAc(b1-3)Gal(b1-4)GlcNAc(b1-3)Gal(b1-4)GlcNAc(b1-3)Gal(b1-4)GlcNAc(b1-3)Gal(b1-4)GlcNAc(b1-2)Man(a1-3)]Man(b1-4)GlcNAc(b1-4)[Fuc(a1-6)]GlcNAc
Outline: as §1

[21] = biological target: Gal(b1-4)GlcNAc(b1-3)Gal(b1-4)GlcNAc(b1-6)[Gal(b1-3)]GalNAc
Outline: as §1

[22] = biological target: Gal3S4S(b1-4)GlcNAc
Outline: as §1

[23] = biological target: Gal3S6S(b1-4)GlcNAc
Outline: as §1

[24] = biological target: Gal4S(b1-4)GlcNAc
Outline: as §1

[25] = biological target: GalNAc3S(b1-4)[Fuc(a1-3)]GlcNAc
Outline: as §1

[26] = biological target: GlcNAc(b1-2)[GlcNAc(b1-4)]Man(a1-3)[GlcNAc(b1-2)Man(a1-6)]Man(b1-4)GlcNAc(b1-4)GlcNAc
Outline: as §1

[27] = biological target: GlcNAc(b1-2)[GlcNAc(b1-4)]Man(a1-3)[GlcNAc(b1-4)][GlcNAc(b1-2)Man(a1-6)]Man(b1-4)GlcNAc(b1-4)GlcNAc
Outline: as §1

[28] = biological target: GlcNAc(b1-2)[GlcNAc(b1-4)]Man(a1-3)[GlcNAc(b1-4)][GlcNAc(b1-2)[GlcNAc(b1-6)]Man(a1-6)]Man(b1-4)GlcNAc(b1-4)GlcNAc
Outline: as §1

[29] = biological target: GlcNAc(b1-2)[GlcNAc(b1-4)]Man(a1-3)[GlcNAc(b1-4)][GlcNAc(b1-2)[GlcNAc(b1-6)]Man(a1-6)]Man(b1-4)GlcNAc(b1-4)[Fuc(a1-6)]GlcNAc
Outline: as §1

[30] = biological target: GlcNAc(b1-3)Gal(b1-4)GlcNAc(b1-2)[GlcNAc(b1-3)Gal(b1-4)GlcNAc(b1-6)]Man(a1-6)[GlcNAc(b1-3)Gal(b1-4)GlcNAc(b1-2)Man(a1-3)]Man(b1-4)GlcNAc(b1-4)GlcNAc
Outline: as §1

B1: SP8524D-bot-399-27-399 (Bacteroides ovatus) (protein)
chain: DAKYDTLDTHAYIEEALSSTSQKVTVQATGESFTTLNVHLSNLSSTDNHYKLVTDQSVLDTYNHINGTGYIMLPKDYYTLPETITVKAGQYAADALSIALKAFSQEMMKSGESYALPVKLVLQDGSISPMENTGTFVILAESIIEFSAPMFVGAPSLKANKFTESPETYSQYTIEVRFQVANTADRDRAVFKNGGDDANFILLRFEDPQSDNENYKAHSLVQIVGRNRLYLNPSNSFKPNEWQHLALVCDGSNYRLYINGVDSGVLSIPTGATTFSDVNWFCLGDDSYSRWGNCKILMSEARIWSVVRSASQIQNNMTQVSPKSVGLEAYWRFNEGQGNVFEDATGKGHTLTTSATPTWIDGILSTDKSTEWK
Q: How did the “glycan array binding signal (z-score)” value [1] turn out when B1 was run?
A: -0.119

Q: What about the “glycan array binding signal (z-score)” value [2] of the same binder?
A: -0.348

Q: And the “glycan array binding signal (z-score)” value [3]?
A: -0.082

Q: And the “glycan array binding signal (z-score)” value [4]?
A: -0.049

Q: What about the “glycan array binding signal (z-score)” value [5] of the same binder?
A: 1.34

Q: And the “glycan array binding signal (z-score)” value [6]?
A: -0.387

Q: What about the “glycan array binding signal (z-score)” value [7] of the same binder?
A: -0.255

Q: What about the “glycan array binding signal (z-score)” value [8] of the same binder?
A: -0.246

Q: What about the “glycan array binding signal (z-score)” value [9] of the same binder?
A: -0.238

Q: What about the “glycan array binding signal (z-score)” value [10] of the same binder?
A: 1.02

Q: What about the “glycan array binding signal (z-score)” value [11] of the same binder?
A: 6.02

Q: And the “glycan array binding signal (z-score)” value [12]?
A: -0.463

Q: And the “glycan array binding signal (z-score)” value [13]?
A: 3.56

Q: And the “glycan array binding signal (z-score)” value [14]?
A: -0.359

Q: And the “glycan array binding signal (z-score)” value [15]?
A: -0.174

Q: And the “glycan array binding signal (z-score)” value [16]?
A: 0.35

Q: And the “glycan array binding signal (z-score)” value [17]?
A: -0.01

Q: What about the “glycan array binding signal (z-score)” value [18] of the same binder?
A: 0.229

Q: And the “glycan array binding signal (z-score)” value [19]?
A: -0.382

Q: And the “glycan array binding signal (z-score)” value [20]?
A: 1.02

Q: And the “glycan array binding signal (z-score)” value [21]?
A: 0.317

Q: What about the “glycan array binding signal (z-score)” value [22] of the same binder?
A: -0.075

Q: What about the “glycan array binding signal (z-score)” value [23] of the same binder?
A: 0.506

Q: And the “glycan array binding signal (z-score)” value [24]?
A: 0.045

Q: What about the “glycan array binding signal (z-score)” value [25] of the same binder?
A: 0.563

Q: What about the “glycan array binding signal (z-score)” value [26] of the same binder?
A: 16.1

Q: What about the “glycan array binding signal (z-score)” value [27] of the same binder?
A: 8.43

Q: And the “glycan array binding signal (z-score)” value [28]?
A: 12.1

Q: And the “glycan array binding signal (z-score)” value [29]?
A: 2.04

Q: And the “glycan array binding signal (z-score)” value [30]?
A: 0.455
